Test results as given in PubChem BioAssay AID1031 (Columbia University Molecular Screening Center, 2008).
The list shows a part of the results. Values without a mark were called inactive. The rule behind the calls is not given here.

Molecular target: Tyrosine-protein phosphatase non-receptor type 22 (Homo sapiens) (UniProt Q9Y2R2)
Assay: LYP phosphatase activation, single-dose recheck – biochemical, DiFMUP fluorescence, single concentration, confirmation (AID 1031)
Conditions: Recombinant LYP, at 2 µM, hits give high values, zero set by plate's median compound well

Tyrosine-protein phosphatase non-receptor type 22 (Homo sapiens), sequence (Q9Y2R2 whole entry, looked up): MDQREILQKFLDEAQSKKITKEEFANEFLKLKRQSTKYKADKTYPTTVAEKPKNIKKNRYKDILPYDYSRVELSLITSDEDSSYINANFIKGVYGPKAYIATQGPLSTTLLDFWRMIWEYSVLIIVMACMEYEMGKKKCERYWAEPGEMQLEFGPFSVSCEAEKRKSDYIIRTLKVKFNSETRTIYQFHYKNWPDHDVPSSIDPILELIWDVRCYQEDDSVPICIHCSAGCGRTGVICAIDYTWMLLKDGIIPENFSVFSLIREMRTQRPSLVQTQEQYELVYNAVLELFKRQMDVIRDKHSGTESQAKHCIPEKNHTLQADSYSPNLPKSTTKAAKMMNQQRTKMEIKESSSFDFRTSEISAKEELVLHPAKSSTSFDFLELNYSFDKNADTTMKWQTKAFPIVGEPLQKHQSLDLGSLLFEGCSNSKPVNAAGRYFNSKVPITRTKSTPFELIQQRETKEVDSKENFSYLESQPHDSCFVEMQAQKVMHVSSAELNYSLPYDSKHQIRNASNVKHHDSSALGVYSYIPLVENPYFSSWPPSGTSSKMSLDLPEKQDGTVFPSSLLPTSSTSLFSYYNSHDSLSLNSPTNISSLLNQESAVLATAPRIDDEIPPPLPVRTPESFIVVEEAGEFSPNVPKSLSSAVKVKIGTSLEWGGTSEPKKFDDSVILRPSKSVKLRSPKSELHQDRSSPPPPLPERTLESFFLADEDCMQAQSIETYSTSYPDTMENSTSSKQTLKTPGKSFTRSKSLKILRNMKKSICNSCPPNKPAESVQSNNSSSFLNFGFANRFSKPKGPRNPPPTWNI

SMILES | activation
N#CCCn1ncc2ccccc21 | 5.5%
Cc1ccccc1NC(=O)c1cc(S(=O)(=O)N2CCOCC2)cs1 | -3.6%
